A selection: hits, their analogues and other compounds. The true share with any hit is near 3.5%.
GPR151 activ: activators of human GPR151, primary screen, cell-based, PathHunter beta-arrestin, luminescence; G-protein coupled receptor 151 (Homo sapiens), Q8TDV0; PathHunter beta-arrestin GPR151 cells; activation, % at 11.2 µM; actives 1% (n = 650,000); in the data active = activation above about 4.9%
TEAD-YAP inh: TEAD-YAP interaction inhibition, primary screen, TEAD-YAP interaction inhibitor project, luminescence, HEK-TIYL cells | TEAD-Gal4/YAP UAS-luciferase luminescence | inhibition, % at 9.12 µM | actives 1.4% (n = 640,000); in the data active = inhibition above about 32%
FBW7 activator: FBW7 E3 ligase activators, primary screen, biochemical, AlphaScreen, human. F-box/WD repeat-containing protein 7 (Homo sapiens), Q969H0. AlphaScreen FBW7–phospho-cyclin E peptide binding, activator screen. normalized activity (activation), % at 26.1 µM. actives 0.13% (n = 650,000); in the data active = normalized activity above about 1.9%;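 also: purified mutant Fbw7 with reduced substrate affinity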
Target sequence (Q969H0 whole entry, looked up): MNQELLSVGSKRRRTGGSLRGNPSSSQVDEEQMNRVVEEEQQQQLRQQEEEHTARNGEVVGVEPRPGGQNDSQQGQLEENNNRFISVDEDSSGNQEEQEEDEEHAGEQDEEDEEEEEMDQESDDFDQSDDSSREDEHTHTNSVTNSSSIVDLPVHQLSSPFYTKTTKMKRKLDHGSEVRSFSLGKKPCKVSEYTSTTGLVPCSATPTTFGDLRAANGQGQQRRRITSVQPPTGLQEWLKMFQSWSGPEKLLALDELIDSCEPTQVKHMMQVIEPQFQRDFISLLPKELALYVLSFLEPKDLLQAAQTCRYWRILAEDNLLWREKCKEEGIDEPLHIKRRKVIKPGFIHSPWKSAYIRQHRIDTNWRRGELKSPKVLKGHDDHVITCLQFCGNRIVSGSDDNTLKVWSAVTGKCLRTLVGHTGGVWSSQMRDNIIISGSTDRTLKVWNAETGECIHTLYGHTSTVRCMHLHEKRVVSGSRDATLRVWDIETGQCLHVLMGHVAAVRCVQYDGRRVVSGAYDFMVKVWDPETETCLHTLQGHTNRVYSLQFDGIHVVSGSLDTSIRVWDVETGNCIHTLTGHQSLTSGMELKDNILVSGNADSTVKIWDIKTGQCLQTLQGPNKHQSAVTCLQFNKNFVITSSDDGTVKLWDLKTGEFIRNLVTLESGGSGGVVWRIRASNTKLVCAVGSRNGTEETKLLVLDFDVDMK
MITF primary: MITF inhibitors, primary screen, biochemical, AlphaScreen, human; Microphthalmia-associated transcription factor (Homo sapiens), O75030; AlphaScreen MITF homodimerization, bead proximity signal; inhibition, % at 2.6 µM; actives 0.91% (n = 650,000); AID 1259374, 2018; in the data active = inhibition above about 50%
MITF inh conf: MITF inhibitors, retest of hits, confirmation, biochemical, AlphaScreen, triplicate. shares compounds with MITF primary. AlphaScreen MITF homodimerization, biotin/His-MITF beads. inhibition, % at 2.6 µM. actives 16% (n = 4,700). AID 1259372, 2018;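 active = inhibition above a cutoff derived from the DMSO control wells, cut at about 28% in these data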;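 also: inhibitors lower the bead chemiluminescence by keeping MITF from dimerizing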
AlphaScreen DR: AlphaScreen optical interference compounds, dose response, counter-screen, biochemical, HTS | actives 6% (n = 480) | AlphaScreen optical interference counterscreen, cell-free | AID 1259373, 2018 | IC50, µM | shares compounds with MITF primary; call rule not given here
AS interf ctr: AlphaScreen optical interference compounds, counter-screen for MITF inhibitor project, biochemical, triplicate | shares compounds with MITF primary | LysRS AlphaScreen counterscreen, signal interference | inhibition, % at 2.6 µM | actives 7.6% (n = 4,700) | AID 1259376, 2018;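 active = inhibition above a cutoff derived from the DMSO control wells, cut at about 30% in these data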
Large screens that a line does not name were inactive (follow-up assays come after a bar, where shown).

O=C(c1ccc(Sc2ccc(Br)cc2)c([N+](=O)[O-])c1)N1CCOCC1	none
CCN(CC)CCn1c2ccccc2n2cc(-c3ccc(Cl)c(Cl)c3)nc12	FBW7 activator 6.2
COc1ccnc(Cn2nc3c4c(C)c(C)sc4nc(C(C)C)n3c2=O)c1OC	none
Cc1ccc(/C=C/C(=O)NCc2cccnc2)cc1	none
COc1ccc(CNC(=O)Cn2ncc3ccsc3c2=O)cc1	none
CCN1CCN(CC(=O)Nc2ccccc2)CC1	MITF primary 59 | MITF inh conf inactive | AS interf ctr inactive
CCn1c(C)nc2c(Br)c(O)ccc21	none
COc1ccccc1CN1CCN(Cc2ccc(OC)c(OC)c2)CC1	MITF primary 62 | MITF inh conf inactive | AS interf ctr inactive
COC(=O)c1cn[nH]c1NC(=S)Nc1cc(Cl)ccc1C	none
CCOC(=O)N1CCN(CC(=O)N2c3ccccc3CC2C)CC1 (configuration not stated)	MITF primary 67 | MITF inh conf inactive | AS interf ctr inactive
O=C(NCc1ccccc1)C(=O)NCc1cccnc1	none
c1ccc(-c2ccccc2OCCOCCN2CCNCC2)cc1	MITF primary 75.5 | MITF inh conf inactive | AS interf ctr inactive
Cc1cc(Br)ccc1OCCCCN1CCNCC1	MITF primary 65.6 | MITF inh conf inactive | AS interf ctr inactive
O=C(O)C1CCC(CN(Cc2cccc(Br)c2)C(=S)Nc2ccccc2F)CC1 (configuration not stated)	none
CCOC(=O)c1c(NC(N)=O)sc2c1CCCC2	none
COC(=O)C1=C(C)NC2=C(C(=O)CC(c3cccs3)C2)C1c1ccsc1 (configuration not stated)	TEAD-YAP inh 33
CCN1CCN(CC(=O)Nc2nnc(C)s2)CC1	MITF primary 74 | MITF inh conf inactive | AS interf ctr inactive
O=S(=O)(c1ccccc1)N1CCN(CC(O)COCc2ccco2)CC1 (configuration not stated)	MITF primary 93.7 | MITF inh conf inactive | AS interf ctr inactive
CCNc1nc(OC)nc(Oc2ccc(C(=O)OCC)cc2)n1	none
CN(CCc1ccccn1)S(=O)(=O)c1ccc(F)cc1	MITF primary 75 | MITF inh conf inactive | AS interf ctr inactive
O=C(c1cscn1)N1C2CCC1CC(c1ccc(F)cc1)C2 (configuration not stated)	none
COc1cccc(C(=O)Nc2ccc(-c3ccccc3)cc2)c1	none
Cc1cccc(NC(=O)c2ccc(N3C(=O)C4C5C=CC(C5)C4C3=O)cc2)c1 (configuration not stated)	MITF primary 76 | MITF inh conf inactive | AS interf ctr inactive
N#Cc1ccccc1S(=O)(=O)N1CCN(CC(O)c2ccccc2)CC1 (configuration not stated)	MITF primary 58 | MITF inh conf inactive | AS interf ctr inactive
O=C(/C=C/c1ccc(-c2ccc(F)cc2)o1)c1ccco1	MITF primary 58.0 | MITF inh conf 76.9 | AS interf ctr 40.4
COc1ccc(CCNC(=O)c2c[nH]c3ccc(S(=O)(=O)N4CCc5ccccc54)cc3c2=O)cc1OC	TEAD-YAP inh 35.2
Clc1ccccc1CN1CCN(C2CCCCCC2)CC1	MITF primary 74.3 | MITF inh conf inactive | AS interf ctr inactive
COc1ccc(NC(=O)c2ccc(Br)cc2)c2cccnc12	none
Nc1cc(C(=O)c2ccc(O)c(N)c2)ccc1O	none
CCOC(=O)c1c(NC=O)sc(C)c1-c1ccc(OC)c(OC)c1	none
CCOC(=O)C1=C(C)N=C2SCC(=O)N2C1c1cc(OC)c(OC)cc1Br (configuration not stated)	none
C=CCc1ccccc1OCCOCCN1CCOCC1	MITF primary 72 | MITF inh conf inactive | AS interf ctr inactive
Brc1cccc(OCCCCn2cncn2)c1	MITF primary 62 | MITF inh conf inactive | AS interf ctr inactive
CC(C)n1cnc2c(NC3CCN(Cc4ccccc4)CC3)nc(-c3ccc(C(=O)NC4CC4)cc3)nc21	TEAD-YAP inh 52
COc1ccc(NC(=O)CCN2C(=O)c3cccc([N+](=O)[O-])c3C2=O)c(OC)c1	none
CN1C(=O)N(C)C2OC(C3OC4C(O3)N(C)C(=O)N4C)OC21 (configuration not stated)	MITF primary 54.7 | MITF inh conf inactive | AS interf ctr inactive
O=C(Cc1ccccc1)NCC(=O)OCc1ccc(Cl)cc1	none
Cc1cc(Br)ccc1OCCn1cncn1	MITF primary 68 | MITF inh conf inactive | AS interf ctr inactive
CC(=O)Nc1ccc(Nc2cc(C)nc(Nc3cnccn3)n2)cc1	none
c1ccc(Oc2cccc(OCCn3cncn3)c2)cc1	MITF primary 67 | MITF inh conf inactive | AS interf ctr inactive
O=C(Nc1cccc(C(=O)Nc2ccc(S(=O)(=O)N3CCCC3)cc2)c1)c1ccccc1	none
COc1ccc(CN2CCN(C(=O)c3ccc([N+](=O)[O-])cc3)CC2)cc1	MITF primary 59.8 | MITF inh conf inactive | AS interf ctr inactive
COc1ccc(-c2cnc3ccc(NCc4ccco4)nn23)c(OC)c1	none
CCOc1cc(C2C(C(=O)Nc3ccccc3C)=C(C)Nc3ncnn32)ccc1OC (configuration not stated)	none
CN1CCN(CCCCOc2ccc(C(=O)c3ccccc3)cc2)CC1	MITF primary 74.8 | MITF inh conf inactive | AS interf ctr inactive
COc1ccc(OC)c(/C=N/NC(=O)C(NS(=O)(=O)c2ccccc2)C(C)C)c1 (configuration not stated)	none
NC(=O)Cn1nnc(-c2ccccc2NC(=O)C2CCCCC2)n1	MITF primary 84.2 | MITF inh conf inactive | AS interf ctr inactive
c1csc(C2=NNC(c3ccncc3)=Nc3ccccc32)c1	MITF primary 71 | MITF inh conf inactive | AS interf ctr inactive
CCCCN1CCN(c2ccc(F)c(Cl)c2)C1=O	none
CCc1nnc(NS(=O)(=O)c2ccc(NC(=O)c3ccccc3)cc2)s1	none
CC1CC(C)CN(C(=O)c2cccc3ccccc23)C1 (configuration not stated)	none
CS(=O)(=O)N(CC(N)=O)c1cccc([N+](=O)[O-])c1	none
CCCCCOC(=O)C1=C(C)NC2=C(C(=O)CC(C)(C)C2)C1c1ccccc1I (configuration not stated)	MITF primary 60.6 | MITF inh conf inactive | AS interf ctr inactive
COCC(=O)NCc1ccc(Cl)cc1	none
O=C1CCCN1C(=O)CN1CCCCC1	MITF primary 52 | MITF inh conf inactive | AS interf ctr inactive
C#CCOc1cc(Br)c(C=O)cc1OCC	none
COc1ccccc1N1CCN(C(=O)c2ccc3c(c2)C(=O)N(c2ccccn2)C3=O)CC1	MITF primary 68 | MITF inh conf inactive | AS interf ctr inactive
